Source: PubChem (The Scripps Research Institute Molecular Screening Center)
MOR-DOR ag = agonists of human mu-delta opioid receptor heterodimerization | P35372+P41143 | cells, OPRM1-OPRD1 heterodimerization, luminescence | activation, % at 9.3 µM | 340,000 tested, 0.3% active | AID 504326;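 note: 0% = vehicle-treated cells and 100% = reference agonist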
Target sequence (P35372 whole entry, looked up): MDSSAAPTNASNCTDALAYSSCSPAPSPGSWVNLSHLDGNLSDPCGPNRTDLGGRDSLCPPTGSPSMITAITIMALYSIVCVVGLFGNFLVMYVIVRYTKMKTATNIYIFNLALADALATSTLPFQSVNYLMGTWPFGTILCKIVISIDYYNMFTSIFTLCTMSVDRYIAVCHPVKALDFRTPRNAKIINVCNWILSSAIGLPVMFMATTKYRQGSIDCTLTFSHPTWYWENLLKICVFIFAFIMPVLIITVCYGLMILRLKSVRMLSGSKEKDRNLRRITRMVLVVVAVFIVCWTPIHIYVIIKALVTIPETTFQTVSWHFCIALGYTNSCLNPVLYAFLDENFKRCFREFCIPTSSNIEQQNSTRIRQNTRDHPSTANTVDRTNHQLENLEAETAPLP
Target sequence (P41143 whole entry, looked up): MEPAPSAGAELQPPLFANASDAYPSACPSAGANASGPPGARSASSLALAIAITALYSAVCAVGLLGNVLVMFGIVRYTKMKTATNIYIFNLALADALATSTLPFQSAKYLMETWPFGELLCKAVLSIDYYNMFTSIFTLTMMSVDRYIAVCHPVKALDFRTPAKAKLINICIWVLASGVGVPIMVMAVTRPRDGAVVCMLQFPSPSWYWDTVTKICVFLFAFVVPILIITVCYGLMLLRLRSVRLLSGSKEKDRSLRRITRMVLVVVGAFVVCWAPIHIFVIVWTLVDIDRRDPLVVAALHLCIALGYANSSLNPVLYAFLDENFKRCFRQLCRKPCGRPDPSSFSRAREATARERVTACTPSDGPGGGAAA
HTR5A ag ctr = activates human HTR5A in OPRM1-OPRD1 agonist counter-screen; 340,000 tested, 0.61% active; HTR5A agonist assay, luminescence, cell-based; activation, % at 9.3 µM; AID 504692; P47898; in the data active = activation mostly above about 9.5%, no sharp cut-off; inactive = mostly below about 7.6%;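 note: 0% = cells with vehicle only and 100% = reference agonist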
MOR-DOR inv ag = inverse agonists of human mu-delta opioid receptor heterodimerization; 340,000 tested, 0.21% active; AID 504357; inhibition, % at 9.3 µM; P35372+P41143; cell-based MOR-DOR heterodimer luminescence, inverse agonism; in the data active = inhibition above about 22%, passing the limit was not always enough;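 note: 0% = cells with DMSO and 100% = wells without cells with DMSO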
HTR5A inv ag = inverse agonist of human HTR5A in OPRM1-OPRD1 counter-screen; 340,000 tested, 0.083% active; AID 504634; P47898; inhibition, % at 9.3 µM; HTR5A cell line, luminescence, inverse agonism; in the data active = inhibition mostly above about 23%, no sharp cut-off; inactive = mostly below about 18%;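 note: 0% = cells with DMSO and 100% = no-cell wells with DMSO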
OPRM1-D1 ag cf = OPRM1-OPRD1 heterodimer agonism, confirmation. shares compounds with MOR-DOR ag. cells, MOR-DOR heterodimerization, luminescence complementation. activation, % at 9.3 µM. 830 tested, 45% active. AID 504904;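 note: 0% = vehicle-treated cells and 100% = reference agonist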
HTR5A ag ctr2 = counter-screen for OPRM1-OPRD1 agonists: human HTR5A agonism; shares compounds with MOR-DOR ag; HTR5A agonist counterscreen, cell luminescence; activation, % at 9.3 µM; 830 tested, 8% active; in the data active = activation above about 17%;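 note: 0% = vehicle-treated cells and 100% = reference agonist response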
MOR-DOR inv conf = confirmation of human OPRM1-OPRD1 heterodimerization inverse agonists; shares compounds with MOR-DOR inv ag; cells expressing OPRM1/OPRD1 heterodimer, luminescence; inhibition, % at 9.3 µM; 580 tested, 20% active; in the data active = inhibition above about 32%;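 note: 0% = cells with DMSO and 100% = wells lacking cells with DMSO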
HTR5A inv ctr2 = counter-screen for OPRM1-OPRD1 inverse agonists: human HTR5A inverse agonism; shares compounds with MOR-DOR inv ag; HTR5A-expressing cells, luminescence; inhibition, % at 9.3 µM; 580 tested, under 10 active; AID 504914; call rule not given here;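 note: 0% = cells with DMSO and 100% = no-cell wells with DMSO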
* = called active by the depositor; i = inactive; . = no result shown; + = active, no number. In the library only some 1.1% were active in any assay of this set; here they are far more common. Cut-off read from the data, not from the text of the source, unless noted: active = activation above about 18%; inactive = the rest.

SMILES	MOR-DOR ag	HTR5A ag ctr	MOR-DOR inv ag	HTR5A inv ag	OPRM1-D1 ag cf	HTR5A ag ctr2	others
COc1ccc(CN2CCN(C(=O)COc3ccc4ccccc4c3)CC2)c(OC)c1	2	8	-8	1	.	.
CC(=O)OC1CC2(O)C3CCC4CC(O)CCC4(C)C3CCC2(C)C1C1=CC(=O)OC1 (stereo not drawn)	81*	28*	-356	-108	1	62*
O=P1(NCCCn2cc[n+](Cc3nc4ccccc4[nH]3)c2)C=C(c2ccccc2)OC(c2ccccc2)=C1	-4	-6	23	15	.	.
C[C@H]1CC[C@@H]2[C@@H](C)[C@H]3[C@H](C[C@H]4[C@@H]5CC=C6C[C@@H](O[C@@H]7O[C@H](CO)[C@H](O)[C@H](O[C@@H]8O[C@H](CO)[C@@H](O)[C@H](O)[C@H]8O)[C@H]7O[C@@H]7O[C@@H](C)[C@H](O)[C@@H](O)[C@H]7O)CC[C@]6(C)[C@H]5CC[C@]34C)N2C1	-2	-1	10	-29	.	.
C[C@]12CC[C@H]3C(CCC4(O)CC(O)CC[C@]34C=O)C1=CC[C@H]2c1ccc(=O)oc1 (stereo partly drawn)	67*	23*	-303	-82	33*	23*
CC1(C)CC[C@]2(C)CC[C@]3(C)C4C[C@@H]5OO[C@@]6(O5)C(CCCC6(C)C)[C@]4(C)CC[C@@]3(C)C2C1 (stereo partly drawn)	2	-4	-8	17	.	.
CC(C)CCOP(N)(=O)Oc1ccccc1Cl (stereo not drawn)	0	1	-3	7	.	.
CC12CCC3C(CCC4(O)CC(O)CCC34C=NO)C1(O)CCC2C1=COC(=O)C1 (stereo not drawn)	77*	31*	-337	-118	0	-1
Cc1nc2c(=O)n(C)c(=O)nc-2n(C)n1	20*	-2	-101	6	22*	-2
COC12CCC3(CC1C(C)(O)C(C)(C)C)[C@H]1Cc4ccc(OC5OC(C(=O)O)[C@@H](O)C(O)[C@H]5O)c5c4[C@@]3(CCN1CC1CC1)C2O5 (stereo partly drawn)	18*	6	-73	-14	84*	3
COc1cc(C)cc(CN2CC=C(c3ccccc3)CC2)c1O	0	-6	-3	15	.	.
C[C@]12CCC3C(CCC4=CC(O)CC[C@@]43/C=N/O)C1(O)CCC2C1=CC(=O)OC1 (stereo partly drawn)	69*	29*	-355	-106	38*	22*
COc1ccc2c(c1)NP(=S)(c1ccccc1)N2C (stereo not drawn)	19*	1	-100	-3	4	9
CC12CC[C@H]3[C@@H](CCC4(O)C[C@H](O)CCC34/C=N/NC(=O)c3ccccc3[N+](=O)[O-])C1(O)CCC2C1=CC(=O)OC1 (stereo partly drawn)	21*	11*	-96	-38	3	10
CC[C@H](OC(C)=O)C(C[C@H](C)N(C)C)(c1ccccc1)c1ccccc1	221*	-2	i	4	2	52*
ON1C2CCCCC2N(O)C1c1ccccc1F (stereo not drawn)	-9	-3	54*	9	.	.	MOR-DOR inv conf=-472;HTR5A inv ctr2=-63
COc1ccc(P2(=O)Nc3ccccc3N2)cc1	11	0	-57	-4	.	.
O=C(NP(=O)(N1CC1)N1CC1)c1cc(I)ccc1I	-2	-1	10	4	.	.
NC(N)=Nc1ccc2[nH]c3c(c2c1)C[C@@]1(O)[C@H]2Cc4ccc(O)c5c4[C@@]1(CCN2CC1CC1)C3O5 (stereo partly drawn)	-2	12	10	-27	.	.
CCc1nn(CC(=O)N2CCC3(CC2)OCCO3)c(=O)c2cc3ccccc3n12	3	6	-14	24	.	.
CCCC(CCC)C(=O)OC[N+](C)(C)CCOC(=O)C(O)(c1ccccc1)C1CCCC1 (stereo not drawn)	-1	-1	10	4	.	.
COC(=O)c1c(N)n(Cc2ccc(OC)cc2)c2nc3ccccc3nc12	-7	-2	32*	-13	.	.	MOR-DOR inv conf=-15;HTR5A inv ctr2=0
COc1ccc2c(c1O)-c1c(OC)c(OC)cc3c1[C@H](C2)N(C)CC3	0	-4	2	-5	.	.
C[C@@H]1O[C@@H](O[C@H]2C[C@@H](O)[C@]3(CO)[C@H]4[C@H](O)C[C@]5(C)[C@@H](C6=CC(=O)OC6)CC[C@]5(O)[C@@H]4CC[C@]3(O)C2)[C@H](O)[C@H](O)[C@H]1O	70*	30*	-386	-33	79*	6
CN1CCCC(C(=O)c2ccc(Cl)cc2)C1 (stereo not drawn)	21*	-1	-108	2	0	-3
SMILES	MOR-DOR ag	HTR5A ag ctr	MOR-DOR inv ag	HTR5A inv ag	OPRM1-D1 ag cf	HTR5A ag ctr2	others
COC(=O)C1=C(c2ccc(OC)c(OC)c2)C[C@@H]2CC[C@H]1N2C(=O)NCCOc1ccc(OC)cc1	-1	-1	5	-5	.	.
Clc1ccc(CSC(Cn2ccnc2)c2ccc(Cl)cc2Cl)cc1 (stereo not drawn)	+	8	i	-21	i	0
CC1SC2(CN3CCC2CC3)NC1=O (stereo not drawn)	-2	3	7	-1	.	.
NC1=NC(=O)N2CC12 (stereo not drawn)	-2	1	9	-3	.	.
COC(=O)C1=C(c2c(C)noc2C)C[C@@H]2CC[C@H]1N2C(=O)NC1CC1	-3	-3	15	-6	.	.
CC12CCC(O)CC1CCC1C2CCC2(C)C(C3=CC(=O)OC3)CCC12O (stereo not drawn)	93*	33*	-405	-125	10	5
CC(C)OC(=O)c1c(N)n(Cc2ccco2)c2nc3ccccc3nc12	-4	-5	21	11	.	.
COc1ccc(-n2c(/C=C/c3cccc(F)c3)nc3ccccc3c2=O)c(OC)c1	-1	0	6	1	.	.
Cn1cc(C(=O)OCC(=O)NC2(C#N)CCCC2)c2ccccc21	-2	-4	9	3	.	.
C[C@H]1O[C@@H](OC2CC[C@]3(C=O)[C@H]4CC[C@]5(C)[C@@H](C6=CC(=O)OC6)CC[C@]5(O)[C@@H]4CC[C@]3(O)C2)CC2OC(C)(C)OC21 (stereo partly drawn)	73*	33*	-420	-127	-2	-2
CCCCN=C[C@]12CCC(O)CC1(O)CCC1[C@@H]2CC[C@]2(C)[C@H](C3C=CC(=O)O3)CCC12O (stereo partly drawn)	71*	31*	-396	-123	36*	27*
CCCN1CCc2cccc3c2[C@H]1Cc1ccc(O)c(O)c1-3	19*	4	-101	-14	20*	3
Cc1cc(OCC(=O)N2CCN(CC(=O)N3CCOCC3)CC2)c(C(C)C)cc1Cl	-4	1	15	-17	.	.
